Bioassay records deposited in PubChem by National Center for Advancing Translational Sciences (NCATS).
Rows were chosen to be rich in hits. Some 7.6% of all compounds tested hit in one or more screens of this group.
BRCA1 expr act = activators of BRCA1 expression. MCF7-BRCA1-FFLuc reporter, luminescence, 48 h; response scale: scaled: vehicle 0%, 10 µM genistein 100%. Potency, µM (doses to about 46.1 µM), usual class: activators. AID 624202. 380,000 compounds, 1.1% hits; also: nearly all actives have a fitted effect of over 80% in size
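Activators of BRCA1 expression were detected as increased firefly luciferase luminescence in engineered MCF7 cells after 48 h compound incubation. Signals were scaled to genistein 10 microM as full activation.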
Gal4-VP16 FLuc = counter-screen for ROR gamma inhibitors: Gal4-VP16 reporter; Drosophila S2 Gal4-VP16 UAS-luciferase, luminescence, 20 h; Potency, µM (doses to about 53.6 µM), hits mostly inhibitors; 310,000 compounds, 3.5% hits;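 also: Gal4-VP16 expression switched on by copper sulfate through the metallothionein promoter; nearly all actives have a fitted effect of over 50% in size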
ELG1 repair inh = blocks ELG1-dependent DNA repair in HEK293T cells. HEK293T ELG1-luciferase reporter, luminescence, 16 h; DNA damage induced by 5-fluorouridine. Potency, µM (highest dose often 46.1 µM), most hits filed as inhibitors. 330,000 compounds, 2.3% hits. AID 504467; also: nearly all actives have a fitted effect of over 55% in size
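Step one: seed 2,000 cells per well. Step two: pin-transfer compound or DMSO alongside 5-fluorouridine. Step three: incubate 16 hr, 37 °C, 5% CO2. Step four: add ONE-Glo, wait 30 min, read luminescence.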
RORgamma inh = ROR gamma (mouse) transcription inhibition | Drosophila S2 Gal4-RORgamma UAS-luciferase reporter, 20 h | Potency, µM (highest dose often 53.6 µM), most hits filed as inhibitors | 310,000 compounds, 5.4% hits | AID 2551; also: nearly all actives have a fitted effect of over 60% in size
Target sequence (P51450 whole entry, looked up, the tested form may be a part): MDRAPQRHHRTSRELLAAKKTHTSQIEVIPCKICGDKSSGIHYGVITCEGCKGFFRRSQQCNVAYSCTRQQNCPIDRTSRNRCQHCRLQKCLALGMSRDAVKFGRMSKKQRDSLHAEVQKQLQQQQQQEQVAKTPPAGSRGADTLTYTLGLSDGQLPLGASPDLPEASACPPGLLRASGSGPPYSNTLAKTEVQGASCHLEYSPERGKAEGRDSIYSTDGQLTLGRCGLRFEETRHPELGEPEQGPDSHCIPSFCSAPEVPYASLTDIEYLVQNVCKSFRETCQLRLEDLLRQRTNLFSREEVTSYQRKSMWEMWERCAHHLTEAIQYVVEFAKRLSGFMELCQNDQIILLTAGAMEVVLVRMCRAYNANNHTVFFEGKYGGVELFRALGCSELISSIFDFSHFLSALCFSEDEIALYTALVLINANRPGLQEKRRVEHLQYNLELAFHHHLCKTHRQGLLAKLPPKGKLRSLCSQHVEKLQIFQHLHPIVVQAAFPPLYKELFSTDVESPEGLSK
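Using a luciferase readout, inhibitors were identified by reduced reporter activity in Drosophila cells coexpressing a copper-inducible Gal4–ROR gamma fusion and UAS-driven Photinus luciferase, incubated 20 hr after 700 uM copper sulfate.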
Giardia kill = Giardia lamblia killing; Giardia lamblia trophozoite viability; AID 540267; 340,000 compounds, 0.15% hits; activity change, % at 7.66 µM, hits read low; in the data active = activity change below about -80%; inconclusive = between about -30% and that limit;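 also: parasites exposed to compound for two days anaerobically before the ATP read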
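Media and compound were dispensed first, then trophozoites at 100 cells/well; plates sat 48 hrs at 37 deg C without oxygen before ATP luminescence reagent was added and read after 15-30 min at room temperature.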
p53 reactivation = restores transcriptional activity of mutant p53; Potency, µM (titrated, usually from 92.2 µM), most hits filed as activators; 320,000 compounds, 0.063% hits; AID 504706; H1299 p53-A138V BP100-luciferase reporter, luminescence, 24 h; also: nearly all actives have a fitted effect of over 45% in size
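H1299 (p53-null), stable ts p53-A138V + BP100-Luc; 1000 cells/well, Opti-MEM/10% FBS; cpd 4 pt, 1:5; 24 h, 37 deg C, 5% CO2; detection reagent 10 min RT; luminescence.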
Numbers stand for hits; n = inactive; u = inconclusive; x = not tested or not shown; [ ] = remark or other dose. Unless noted, calls follow the shape of the dose curve; as a rule, active = well fitted curve in the direction sought with a large enough effect; inconclusive = small, poorly fitted or top-dose-only effect, or another doubt; inactive = no such curve, though single readings can be large; an effect the other way counts as inactive or inconclusive.

SMILES	BRCA1 expr act	Gal4-VP16 FLuc	ELG1 repair inh	RORgamma inh	Giardia kill	p53 reactivation
COc1ccc(/C=C2\C(=O)ON=C2c2ccccc2)cc1OC	n	11µM	n	13µM	n	x
O=C(NC1=NCCS1)c1csc2ccccc12	n	u	u	7.9µM	n	u
COc1ccccc1CC(=O)Nc1sc2c(c1C(N)=O)CCCC2	n	n	n	n	n	n
CNC(=O)C(=O)Nc1nc(C23CC4CC(CC(C4)C2)C3)cs1	n	n	u	n	n	n
CCOc1ccc(NC(=S)Nc2cccc3cnccc23)cc1	n	u	n	18µM	n	n
CN(C(=O)c1cc(-c2ccccc2)on1)C1CCCCC1	1.6µM	n	u	n	n	u
CCN(CC)c1ccc(NC2=C(Cl)C(=O)c3ccccc3C2=O)cc1	n	11µM	u	u	n	n
CCCCOc1ccc(/C=N/NC(=S)Nc2cccc(C)c2C)cc1	n	3.2µM	n	1.8µM	n	n
CC(=O)N1CCc2c(sc3c2c(=O)n(Cc2ccccc2)c(=O)n3CC(=O)NCC2CCCO2)C1 (configuration not stated)	n	n	u	n	n	x
Cc1cccc(-n2cc[nH]c2=S)c1C	n	u	n	n	n	n
CCN(C(=O)C1CCCN(c2ncnc3c2nc2n3CCCCC2)C1)c1cccc(Cl)c1 (configuration not stated)	n	n	21µM	u	n	n
CC1CCC(C(=O)NC(C(=O)NCc2ccccn2)C(C)C)CC1 (configuration not stated)	n	n	n	n	n	n
Cc1ccccc1NC(=O)c1ccc2c(c1)N(C)CCS2	u	u	u	n	n	x
N#C/C(=N\Nc1ccc(F)cc1)C(=N)N1CCCCC1	u	u	u	u	n	u
S=c1[nH]cc(-c2ccccc2)n1-c1cccc(Cl)c1	n	4.5µM	n	2.5µM	n	n
Cc1cccc(NC(=S)N2CCN(Cc3ccccc3)CC2)c1C	n	u	n	8.91µM	n	n
O=C(NNC(=S)Nc1ccc(Cl)cc1Cl)c1ccncc1	n	11µM	n	u	n	n
Cc1ccc(CSc2nnc(SCC(=O)N/N=C/C=C/c3ccccc3[N+](=O)[O-])s2)cc1	n	u	u	11.2µM	n	n
COc1ccc(-n2cccc2/C=C/[N+](=O)[O-])cc1	n	u	23µM	10µM	n	n
CSc1nncn1/N=C/c1cc(Cl)ccc1F	n	u	n	n	n	n
O=C(Nc1ccc2nc(-c3ccccn3)c(-c3ccccn3)nc2c1)N1CCCC1	n	x	x	x	n	x
COc1ccccc1CC(=O)Nc1cccc(C(=O)Nc2nccs2)c1	n	n	16.4µM	n	n	n
O=C(CCCn1c(=S)[nH]c2ccsc2c1=O)Nc1ccc2c(c1)OCO2	n	n	n	13µM	n	n
COCCn1cnc2c(c1=O)c1nc3ccccc3nc1n2/N=C/c1cccc(OC)c1	n	u	21µM	n	n	n
CC(=O)n1nc(-c2ccc(C)cc2)nc1NCc1ccco1	5µM	n	u	n	n	n
SMILES	BRCA1 expr act	Gal4-VP16 FLuc	ELG1 repair inh	RORgamma inh	Giardia kill	p53 reactivation
COc1ccc(-c2sc(NC(C)=O)nc2-c2ccccc2)cc1	n	n	n	n	n	n
O=C1N/C(=N\c2ccccn2)SC1Cc1ccc(Cl)cc1 (configuration not stated)	n	3.2µM	n	2µM	n	n
O=C(OCc1cn([C@H]2CN(Cc3cccs3)[C@@H](c3ccccc3)C[C@@H]2O)nn1)c1ccccc1	n	x	x	x	x	x
CNC(=S)NNC(=O)c1cccc(C(F)(F)F)c1	n	n[0.365 µM]	n	11µM	n	n
C(=NN1CCCCCC1)c1ccc2ccccc2n1	n	x	x	x	u	x
Cc1ccc(C(=O)N/N=C/c2ccc(S(=O)(=O)O)o2)c(Cl)c1	n	u	n	u	n	n
COc1ccc(NC(=O)c2cc(C)on2)cc1	7.08µM	n[10 µM]	u	n	n	u
CCOC(=O)N1CCN(C(=O)COc2ccccc2OC)CC1	n	n	n	n	n	n
O=C(N/N=C\c1cccnc1)c1ccc(Br)s1	n	n	u	n	n	n
CC(C)(CNc1ccc([N+](=O)[O-])cc1Cl)CNS(C)(=O)=O	n	n	n	u	n	n
C/C(N)=C(/C#N)C(=O)COC(=O)CCSc1ccccc1Cl	n	u	n	11µM	n	n
COc1ccc(-c2nc(Cn3c(SCc4cccc(F)c4)nc4ccncc43)c(C)o2)cc1OC	n	u	u	n	n	n
Cc1ccc(O)c(NC(=O)CCC2CCCCC2)c1	4µM	n	u	n	n	n
CC1CCN(CCCNC(=O)c2ccc3c(=O)n(Cc4ccc(Cl)cc4)c(=S)[nH]c3c2)CC1	n	20µM	n	13µM	n	n
S=c1[nH]ncn1/N=C/c1ccc(Br)cc1	n	4µM	u	2.2µM	n	n
COc1cc(/C=N\Nc2nc3ccccc3[nH]2)cc(OC)c1OC	n	n	n	n	n	n
CN(c1cccc(Cl)c1)S(=O)(=O)c1cccc(C(=O)Nc2ccc3c(c2)CCC3)c1	n	n	n	u	n	n
O=S(=O)(NCc1ccccn1)c1cccc2nsnc12	n	u	n	7.9µM	n	n
COc1cc(OC)cc(C(=O)NNC(=O)c2ccccn2)c1	n	5.6µM	u	4.5µM	n	u
Cc1cc(C(F)(F)F)nn1Cc1n[nH]c(=S)n1-c1cccc(Cl)c1	n	u	n	11µM	n	n
O=C(O)c1ccccc1NC(=S)NC(=O)c1sc2ccccc2c1Cl	n	n	u	n	n	n
CC1=CC(C)(C)N(C(=O)CN2C(=O)c3ccccc3C2=O)c2ccc(C)cc21	n	20µM	u	u	n	n
CCOc1ccc(C(=O)NC(=S)NC2CCCC2)cc1[N+](=O)[O-]	n	16µM	n	5µM	n	n
COc1cc(/C=N/NC(=O)CNc2n[nH]c(=O)[nH]c2=O)ccc1OCc1ccccc1	n	n	n	n	n	n
Cc1cc(C)nc(-n2nc(C)c(Oc3ccccc3O)c2C)n1	n	u	u	10µM	n	u
CC(=O)NC1C(c2nc3ccccc3s2)=C(c2ccccc2)C(=O)N1c1ccc(C)cc1 (configuration not stated)	n	n	u	n	n	n
O=C(NC(=S)NCCC1=CCCCC1)c1ccc(Br)o1	n	u	u	4.5µM	n	n
COc1cccc(N2CN(C3CCCCC3)CNC2=S)c1	n	n	n	u	n	n
CCOC(=O)c1c(C)nsc1NC(=O)C1CCCCC1	n	n	n	n	n	n
